Data from PubChem BioAssay (NCATS).
Records with an inconclusive call do not appear. Active and inactive are the calls of the source. Calls come from the whole dose curve; as a rule, active = well fitted curve in the direction sought with a large enough effect; inconclusive = small, poorly fitted or top-dose-only effect, or another doubt; inactive = no such curve, though single readings can be large; an effect the other way counts as inactive or inconclusive.

Columns and labels:
CRL-7250 = normal cell line; test: Cytotoxic Profiling of Annotated Libraries Using Quantitative High-Throughput Screening (AID 1296008); settings: Five cell lines viability, CellTiter-Glo ATP luminescence, 48-72 h; max response: hits give low values; note: nearly all actives have a fitted effect of over 60% in size; note: potency is the fitted concentration of half-maximal effect; for max response: % is set by controls: 0 for no effect and ±100 for the full control effect
In short: (§1)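 Cytotoxicity was measured as CellTiter-Glo ATP luminescence, read after 10 min at room temperature. Compound treatment of the cells lasted 48 or 72 hr at 37 degrees Celsius in a qHTS format.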

HaCat = test: as above; settings: Five cell lines viability, CellTiter-Glo ATP luminescence, 48-72 h; max response: hits give low values
In short: as §1

NIH3T3 [1] = test: as above; settings: Five cell lines viability, CellTiter-Glo ATP luminescence, 48-72 h; max response: hits give low values
In short: as §1

C33A = test: Primary qHTS to identify gynecologic anti-cancer compounds using libraries of approved drugs and bioactive compounds (AID 1345084); settings: Gynecologic cancer cell panel viability, ATPlite luminescence, 48 h; series mostly up to 57.5 µM; note: nearly all actives have a fitted effect of over 55% in size; note: potency is the fitted concentration of half-maximal effect; for activity change, negative = cytotoxicity: % is set by controls: 0 for no effect and ±100 for the full control effect
In short: (§2)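 Measured: luminescence after ATPlite addition (15 min, RT). Exposure: 48 h, 37 C, 5% CO2.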

CAOV3 = test: as above; settings: Gynecologic cancer cell panel viability, ATPlite luminescence, 48 h; series mostly up to 57.5 µM
In short: as §2

Es-2 = test: as above; settings: Gynecologic cancer cell panel viability, ATPlite luminescence, 48 h; series mostly up to 57.5 µM
In short: as §2

HeLa = test: as above; settings: Gynecologic cancer cell panel viability, ATPlite luminescence, 48 h; series mostly up to 57.5 µM
In short: as §2

Hek293T = test: as above; settings: Gynecologic cancer cell panel viability, ATPlite luminescence, 48 h, control line for the selectivity index; series mostly up to 57.5 µM
In short: as §2

JEG-3 = test: as above; settings: Gynecologic cancer cell panel viability, ATPlite luminescence, 48 h; series mostly up to 57.5 µM
In short: as §2

OV90 = test: as above; settings: Gynecologic cancer cell panel viability, ATPlite luminescence, 48 h; series mostly up to 57.5 µM
In short: as §2

PA-1 = test: as above; settings: Gynecologic cancer cell panel viability, ATPlite luminescence, 48 h; series mostly up to 57.5 µM
In short: as §2

SKOV3 = test: as above; settings: Gynecologic cancer cell panel viability, ATPlite luminescence, 48 h; series mostly up to 57.5 µM
In short: as §2

CASKI = test: as above; settings: Gynecologic cancer cell panel viability, ATPlite luminescence, 48 h; series mostly up to 57.5 µM
In short: as §2

NIH3T3 [2] = test: qHTS assay to identify novel small-molecules to repurpose for Merkel cell carcinoma treatment (AID 1296009); settings: MCC and control cell lines, CellTiter-Glo viability, 72 h; series mostly up to 44.8 µM; note: nearly all actives have a fitted effect of over 60% in size
In short: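 After compound transfer in DMSO, plates were kept 72 hr at 37 degree celsius. Luminescent ATP signal from CellTiter-Glo served as viability measure, normalized against DMSO and no-cell controls.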

KB-3-1 = test: Cytotoxic Profiling of Annotated Libraries Using Quantitative High-Throughput Screening (AID 1296008); settings: Five cell lines viability, CellTiter-Glo ATP luminescence, 48-72 h; max response: hits give low values; note: nearly all actives have a fitted effect of over 60% in size; note: potency is the fitted concentration of half-maximal effect; for max response: % is set by controls: 0 for no effect and ±100 for the full control effect
In short: as §1

HEK293 = test: as above; settings: Five cell lines viability, CellTiter-Glo ATP luminescence, 48-72 h; max response: hits give low values
In short: as §1

CC(F)(F)CN1CCOc2c(nn(-c3ccccc3Cl)c2-c2ccc(Cl)cc2)C1=O
inactive: outcome (CRL-7250) | max response (HaCat) -16.2% | max response (NIH3T3 [1]) -14.8% | Potency (C33A) | Potency (CAOV3) | Potency (Es-2) | Potency (HeLa) | Potency (Hek293T) | Potency (JEG-3) | Potency (OV90) | Potency (PA-1) | Potency (SKOV3)

O=C1c2ccc(Nc3ccc(F)cc3F)cc2CCc2ccc(OCC(O)CO)cc21 (stereo unspecified)
inactive: max response (CRL-7250) -2.8% | max response (HaCat) 0.902% | max response (NIH3T3 [1]) -2.95% | Potency (C33A) | Potency (CAOV3) | Potency (CASKI) | Potency (Es-2) | Potency (HeLa) | Potency (Hek293T) | Potency (JEG-3) | Potency (OV90) | Potency (PA-1) | Potency (SKOV3)

CCCc1ccc(OCC(=O)N(Cc2nc(-c3cccnc3)no2)C(C)C)cc1
active: Potency (CRL-7250) 23.1 µM
inactive: max response (HaCat) -2.41% | max response (NIH3T3 [1]) -9.24% | Potency (C33A) | Potency (CAOV3) | Potency (CASKI) | Potency (Es-2) | Potency (HeLa) | Potency (JEG-3) | Potency (OV90) | Potency (PA-1) | Potency (SKOV3)

CC1(C)OC[C@H](NC(=O)Nc2ccc(Br)cc2Br)[C@H](c2ccccc2)O1
inactive: outcome (CRL-7250) | max response (HaCat) -5.94% | max response (NIH3T3 [1]) 0.948% | Potency (C33A) | Potency (CAOV3) | Potency (CASKI) | Potency (Es-2) | Potency (HeLa) | Potency (Hek293T) | Potency (JEG-3) | Potency (OV90) | Potency (PA-1) | Potency (SKOV3)

C/C=C/[C@@H]1C=C[C@@H]2C[C@H](C)CC[C@H]2[C@]1(C)/C(O)=C1/C(=O)[C@@H](CO)N(C)C1=O
inactive: outcome (CRL-7250) | max response (HaCat) 3.96% | outcome (NIH3T3 [1]) | Potency (NIH3T3 [2]) | Potency (CAOV3) | Potency (CASKI) | Potency (Es-2) | Potency (HeLa) | Potency (Hek293T) | Potency (JEG-3) | Potency (OV90) | Potency (PA-1) | Potency (SKOV3)

CCC(C)CNCC(=O)N1CCc2sccc2C1COc1cccc(C)c1 (stereo unspecified)
inactive: max response (CRL-7250) -0.461% | max response (HaCat) 1.97% | max response (NIH3T3 [1]) -25.4% | Potency (C33A) | Potency (CAOV3) | Potency (CASKI) | Potency (Es-2) | Potency (HeLa) | Potency (Hek293T) | Potency (JEG-3) | Potency (PA-1) | Potency (SKOV3)

CC(=O)Nc1nc(C)c(-c2nc(N3CCCC(O)C3)no2)s1 (stereo unspecified)
active: Potency (CRL-7250) 8.2 µM | Potency (HaCat) 4.11 µM | Potency (NIH3T3 [1]) 18.4 µM
inactive: Potency (C33A) | Potency (Es-2)

NC(N)=NC(=O)c1cnn(-c2cccc3ncccc23)c1C1CC1
inactive: max response (CRL-7250) -23.8% | max response (HaCat) -2.12% | max response (NIH3T3 [1]) -11.3% | Potency (C33A) | Potency (CAOV3) | Potency (CASKI) | Potency (Es-2) | Potency (HeLa) | Potency (Hek293T) | Potency (JEG-3) | Potency (PA-1)

Cc1cc(C(C)Nc2ccccc2C(=O)O)c2nc(N3CCOCC3)cc(=O)n2c1 (stereo unspecified)
inactive: max response (CRL-7250) -22.4% | Potency (C33A) | Potency (CAOV3) | Potency (Es-2) | Potency (HeLa) | Potency (OV90)
active: Potency (HaCat) 7.31 µM | Potency (NIH3T3 [1]) 23.1 µM

CO[C@H]1[C@@H](O)[C@H](O[C@H]2CC[C@@]3(C)C(CCC4C3CC[C@]35COC6(COC(=O)C6)C3CCC45O)C2)O[C@@H](C)[C@@H]1OC1OC(CO)C(OC2OC(CO)C(O)C(O)C2O)C(O)C1O (stereo partly specified)
inactive: max response (HaCat) -26.8% | outcome (NIH3T3 [1]) | outcome (NIH3T3 [2]) inactive [at 9.27 µM] | activity change, negative = cytotoxicity (CAOV3) -7.69% [at 11.6 µM] | activity change, negative = cytotoxicity (CASKI) -2.83% [at 11.6 µM] | activity change, negative = cytotoxicity (Hek293T) -29.3% [at 11.6 µM] | activity change, negative = cytotoxicity (JEG-3) 18.5% [at 11.6 µM] | activity change, negative = cytotoxicity (OV90) 16.3% [at 11.6 µM]
active: Potency (CRL-7250) 3.48 µM

O=C(NS(=O)(=O)c1ccc(Br)s1)c1ccc(Cl)cc1Cl
inactive: max response (CRL-7250) -22.3% | max response (HaCat) 3.71% | max response (NIH3T3 [1]) -6.08% | Potency (C33A) | Potency (CAOV3) | Potency (CASKI) | Potency (Es-2) | Potency (HeLa) | Potency (Hek293T) | Potency (JEG-3) | Potency (OV90) | Potency (PA-1)

C=C(C)C1CC(O)C(C)C12CC(O)C1(C)OC1C2O (stereo unspecified)
inactive: max response (NIH3T3 [1]) -26.2%
active: Potency (CRL-7250) 2.59 µM | Potency (KB-3-1) 3.66 µM | Potency (C33A) 11.2 µM | Potency (CASKI) 12.6 µM | Potency (Es-2) 8.91 µM | Potency (HeLa) 14.1 µM | Potency (JEG-3) 28.2 µM | Potency (OV90) 7.08 µM | Potency (PA-1) 8.91 µM | Potency (SKOV3) 7.94 µM

CC(C)=CCC[C@](C)(O[C@@H]1O[C@H](CO[C@@H]2OC[C@@H](O)[C@H](O)[C@H]2O)[C@@H](O)[C@H](O)[C@H]1O)[C@H]1CC[C@]2(C)[C@@H]1[C@H](O)C[C@@H]1[C@@]3(C)CC[C@H](O[C@@H]4O[C@H](CO)[C@@H](O)[C@H](O)[C@H]4O)C(C)(C)[C@@H]3CC[C@]12C
inactive: max response (CRL-7250) -26.7% | max response (KB-3-1) 5.08% | Potency (C33A) | Potency (CAOV3) | Potency (CASKI) | Potency (Es-2) | Potency (HeLa) | Potency (Hek293T) | Potency (JEG-3) | Potency (OV90) | Potency (PA-1) | Potency (SKOV3)

CCS(=O)c1nc(-c2cccc(OCc3ccccc3)c2)cc(C(F)(F)F)n1 (stereo unspecified)
inactive: max response (CRL-7250) 1.1% | Potency (CASKI) | Potency (Es-2) | Potency (HeLa) | Potency (OV90) | Potency (SKOV3)
active: Potency (NIH3T3 [1]) 18.4 µM

FC(F)(F)c1ccc(CNc2ccc(Cc3c[nH]c4ncc(Cl)cc34)cn2)cn1
active: Potency (HEK293) 26.3 µM

CC(C)=CCC/C(C)=C/COCC1OC(n2ccc(=O)[nH]c2=O)C(O)C1O (stereo unspecified)
inactive: max response (CRL-7250) -3.59% | max response (KB-3-1) 7.71% | Potency (CASKI) | Potency (Es-2) | Potency (HeLa) | Potency (Hek293T) | Potency (JEG-3) | Potency (PA-1) | Potency (SKOV3)

Cc1cc(F)ccc1[C@H]1C[C@@H](N2CCN3C(=O)CC[C@H]3C2)CCN1C(=O)N(C)[C@H](C)c1cc(C(F)(F)F)cc(C(F)(F)F)c1
inactive: max response (CRL-7250) 2.7% | outcome (NIH3T3 [1]) | Potency (NIH3T3 [2]) | Potency (C33A) | Potency (CAOV3) | Potency (CASKI) | Potency (Es-2) | Potency (HeLa) | Potency (JEG-3) | Potency (OV90) | Potency (PA-1)
